# Assay results reported in PubChem BioAssay (Tox21).
# Inconclusive results are not listed. The source made the active and inactive calls. Calls follow the shape of the full dose curve.
# Experiment: p53 small molecule agonists, cell-based qHTS assay with human liver microsomes: qHTS cell viability counter screen (AID 1963579); also: nearly all actives have a fitted effect of over 45% in size
# Settings: p53RE-bla HCT-116 viability, ATP luminescence, 16 h, HLM; series mostly up to 66 µM; activity change, negative = cytotoxicity: at the top concentration
# From the text: National Center for Advancing Translational Sciences [NCATS]
# Division of Preclinical Innovation [DPI]
# U.S. Environmental Protection Agency [EPA]
# National Institutes of Environmental Health Sciences [NIEHS]
# National Toxicology Program [NTP]
# U.S. Food and Drug Administration [FDA]
# p53, a tumor suppressor protein, is activated following cellular insult, including DNA damage and other cellular stresses. The activation of p53 regulates cell fate by inducing DNA repair, cell cycle arrest, apoptosis, or cellular senescence. The activation of p53, therefore, is a good indicator of DNA damage and other cellular stresses. […] The activation of the reporter gene under culture conditions can be detected by fluorescence intensity. This cell line was used to screen the Tox21 10K compound library in the condition of presence of human liver microsomes and to identify agonists that activate the p53 signaling pathway after in vitro metabolic activation (Ooka et al., Archive of Toxicology 96:1975-1987, 2022).
# Tox21 Assay Protocol Summary:
# The p53RE-bla cells were dispensed at 4,000cells/3ul/well in 1536-well black-clear bottom plates. After the assay plates were incubated at 37 C, 5% CO2 incubator for 5 hours, 23 nL of compounds dissolved in DMSO, positive controls or DMSO only was transferred to the assay plate. Following compound addition, 3 uL of human liver microsomes (XenoTech, Kansas City, KS) at final concentration of 0.5 mg/mL and 1uL of B-Nicotinamide adenine dinucleotide 2'-phosphate (NADPH) at final concentration of 0.5 mg/mL were transferred to the assay plate. The plates were incubated at 37 C for 16 hours. 1 uL of LiveBLAzer detection mixture was added to each well and the plates were incubated at room temperature in the dark for 2 h. Fluorescence intensity at 460 and 530 nm emission and 405 nm excitation were measured by an Envision plate reader. For cell viability readout that measures cytotoxicity, 4 ul/well of CellTiter-Glo reagent was added into the assay plates using a Flying Reagent Dispenser. After 30 min incubation at room temperature, the luminescence intensity in the plates was measured using a ViewLux plate reader.
# % is scaled to controls: 0 for no effect and ±100 for the full control effect; potency is read from the fitted curve at half-maximal effect.
Structure (SMILES),"activity change, negative = cytotoxicity",Potency
c1ccc(Nc2ccc(Nc3ccccc3)cc2)cc1,-11.8% (inactive),
CN(C)CCN(C)C,-3.67% (inactive),
C=CC(=O)OCCN(C)C,-1.49% (inactive),
CC1(C)C(/C=C(\Cl)C(F)(F)F)C1C(=O)OC(C#N)c1cccc(Oc2ccccc2)c1 (stereo not given),-0.925% (inactive),
O=c1c(C2CC(c3ccc(-c4ccc(Br)cc4)cc3)Cc3ccccc32)c(O)sc2ccccc12 (stereo not given),30.8% [at 30.3 µM] (inactive),
O=S(=O)(O)c1cc(O)ccc1O,2.32% (inactive),
CC(N)=S,-1.23% (inactive),
CC(C1CC1)C(O)(Cn1cncn1)c1ccc(Cl)cc1 (stereo not given),12.8% (inactive),
[Cl][Sb]([Cl])[Cl],13% (inactive),
ClC(Cl)C(Cl)(Cl)Cl,2.05% (inactive),
CC(=O)[O-].CC(=O)[O-].O.O.[Zn+2],-10.9% (inactive),
CC#C[C@]1(O)CC[C@H]2[C@@H]3C[C@H](C)C4=CC(=O)CC[C@]4(C)[C@H]3CC[C@@]21C,-0.718% [at 30.3 µM] (inactive),
c1cc(OCC2CO2)ccc1Cc1ccc(OCC2CO2)cc1 (stereo not given),,inactive
CN(C)c1ccc(N)cc1,,35.5 µM (active)
CN(CCCC(O)c1cccnc1)N=O (stereo not given),0.0436% (inactive),
O=C1CN=C(c2ccccc2)c2cc([N+](=O)[O-])ccc2N1,-11.1% [at 30.3 µM] (inactive),
CCCCC(CC)COP(=O)(Oc1ccccc1)Oc1ccccc1 (stereo not given),2.88% (inactive),
CC(C)OC(=O)C(O)(c1ccc(Cl)cc1)c1ccc(Cl)cc1,,40.8 µM (active)
CNC(=O)O/N=C(\C)C(C)S(C)(=O)=O (stereo not given),,316 µM (active)
N#CN,-5.52% [at 172 µM] (inactive),

Structure (SMILES),"activity change, negative = cytotoxicity",Potency
O=C(Nc1ccccc1)c1ccccc1I,-2.7% (inactive),
CC(C)O.CC(C)O.OCCN(CCO)CCO.OCCN(CCO)CCO.[Ti],3.09% (inactive),
COc1nn(C(=O)NS(=O)(=O)c2ccccc2OC(F)(F)F)c(=O)n1C,11.6% (inactive),
CC(=O)[O-].CC(=O)[O-].CC(=O)[O-].[Cr+3],0.995% (inactive),
COP(=S)(OC)Oc1c(Cl)cc(C)cc1Cl,5.92% (inactive),
O=C(O)[C@H](O)[C@@H](O)C(=O)O,-19.4% (inactive),
CN=CNc1ccc(C)cc1C,3.15% (inactive),
CNC(=O)O/N=C(/CSC)C(C)(C)C,4.04% (inactive),
CC(C)c1c(CN(C)C(C)Cc2ccccc2)n(C)n(-c2ccccc2)c1=O (stereo not given),-0.0218% [at 30.3 µM] (inactive),
CC(Cl)(Cl)Cl,3.12% (inactive),
Cc1cc(C2CC2)nc(Nc2ccccc2)n1,2.06% (inactive),
CCC1(CC)C(=O)NC(=O)NC1=O,-1.39% [at 30.3 µM] (inactive),
O=C1NCN(c2ccccc2)C12CCN(CC1COc3ccccc3O1)CC2 (stereo not given),15.1% [at 30.3 µM] (inactive),
c1ccc2c(c1)cc1ccc3cccc4ccc2c1c34,0.402% (inactive),
C#CC1(O)CCCCC1,0.87% (inactive),
Cc1ncsc1CCCl,1.92% [at 30.3 µM] (inactive),
CC(=O)OCC1=C(C(=O)O)N2C(=O)[C@@H](N)[C@H]2SC1,-9.53% [at 13.5 µM] (inactive),
BrC(Br)C(Br)(Br)Br,-27.2% (inactive),
O=CNC(N1CCN(C(NC=O)C(Cl)(Cl)Cl)CC1)C(Cl)(Cl)Cl (stereo not given),0.432% (inactive),
Fc1ccc(Oc2ccnc3cc(Cl)cc(Cl)c23)cc1,-11.9% (inactive),
